From PubChem BioAssay (NCATS)
Calls of active or inactive are those of the source. The call rests on the fitted dose curve; in most records, active means well fitted inhibition curve with a large enough effect; inconclusive means small, poorly fitted or top-dose-only effect; inactive means flat fitted curve, though single readings scatter.

Biological target: DNA dC->dU-editing enzyme APOBEC-3G (Homo sapiens) (UniProt Q9HC16)
Assay: qHTS for inhibitors of Vif-A3G interactions: Validation (AID 588379)
Conditions: Vif-A3G protein interaction assay; series mostly up to 46.1 µM
Outline: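 Yellow fluorescence (Ex 488, Em 500-530) of Vif-coexpressing HeLa A3G-eYFP cells, scanned by Acumen cytometer, reports blocked A3G degradation. Cells plated at 700/well overnight at 37 deg C before compound addition, then a further overnight compound incubation at 37 deg C.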

Chain of DNA dC->dU-editing enzyme APOBEC-3G (Homo sapiens) (Q9HC16 whole entry, looked up): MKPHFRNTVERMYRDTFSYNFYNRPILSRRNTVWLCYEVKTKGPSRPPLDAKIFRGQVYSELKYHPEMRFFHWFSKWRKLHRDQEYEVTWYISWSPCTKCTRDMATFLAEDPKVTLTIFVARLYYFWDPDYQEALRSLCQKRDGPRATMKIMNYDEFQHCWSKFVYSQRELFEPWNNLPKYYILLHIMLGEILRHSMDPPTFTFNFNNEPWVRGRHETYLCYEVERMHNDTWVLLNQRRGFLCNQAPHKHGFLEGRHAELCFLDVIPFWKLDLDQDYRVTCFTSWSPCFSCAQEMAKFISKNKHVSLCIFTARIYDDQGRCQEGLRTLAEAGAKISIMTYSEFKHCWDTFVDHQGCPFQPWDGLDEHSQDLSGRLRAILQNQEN

Potency, inactive:
CO[C@]1(C2=NCCN2)COc2ccccc2O1
CCNCCCNCCCNCCCNCC
CCCCCCCCCCCC(=O)O[C@H](CC(=O)O)C[N+](C)(C)C
c1ccc(CN2CCC3(CCc4ccccc43)CC2)cc1
CC(C)(C)NC[C@H](O)c1ccc(O)c(CO)c1
Cc1c(C(=O)NN2CCOCC2)nn(-c2ccc(Cl)cc2Cl)c1-c1ccc(I)cc1
CCN(CC)c1ncnc2c1ncn2[C@@H]1O[C@@H](COP(=O)(O)OP(=O)(O)C(Br)(Br)P(=O)(O)O)[C@H](O)[C@H]1O
CCCN(CCC)C[C@@H]1CCCCN1CCNC(=O)N1c2ccccc2C(=O)Nc2cccnc21
Cc1ccc(/C(=C/CN2CCCC2)c2ccccn2)cc1
CCN(CC)C[C@@H]1CCCCN1CC(=O)N1c2ccccc2C(=O)Nc2cccnc21
N#C/C(=C\c1ccc(O)c(O)c1)C(N)=O
C[C@H](N)C(=O)O
CC(=O)Nc1ccc(OC[C@@H](O)CNC(C)C)cc1
CCOC(=O)C1=C(C)NC(c2ccccc2)=C(C(=O)OCc2ccc([N+](=O)[O-])cc2)[C@@H]1C#Cc1ccccc1
N[C@@H](Cn1cc(I)c(=O)n(Cc2ccc(C(=O)O)cc2)c1=O)C(=O)O
COc1ccccc1N1CCN(C[C@@H](O)COc2cccc3ccccc23)CC1
CS(=O)(=O)Nc1c(O)ccc2c1CCC[C@H]2C1=NCCN1
N[C@@H](C(=O)O)c1ccc(C(=O)O)cc1
